The results in this text go back to patent US20030059769, “High affinity nucleic acid ligands to lectins” (published 2003).

In the assay the target is T1, L-selectin (LS-Rg) (Homo sapiens, UniProt P14151 P14151:39-332).
T1 sequence: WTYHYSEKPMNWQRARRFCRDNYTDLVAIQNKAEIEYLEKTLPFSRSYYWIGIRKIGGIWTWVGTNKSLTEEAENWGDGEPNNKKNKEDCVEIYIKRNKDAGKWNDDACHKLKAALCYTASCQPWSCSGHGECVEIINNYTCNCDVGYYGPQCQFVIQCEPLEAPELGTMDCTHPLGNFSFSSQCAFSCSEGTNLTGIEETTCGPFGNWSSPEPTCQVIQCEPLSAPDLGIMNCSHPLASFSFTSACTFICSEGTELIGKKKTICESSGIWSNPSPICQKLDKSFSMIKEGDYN
Kind of assay: filter; 26-nt hairpin truncate. To be noted: tags: human IgG2 Fc fusion, chain copies: dimer, label: 32P; ssDNA.

Sequence GCGTTACAAGGTGCTAAACGTAACGT registered a binding signal of 100 fold weaker than LD227.

CCAGTACAAGGTGCTAAACGTAATGG displayed a binding signal of 20 fold weaker than LD201.
